Assay outcomes from PubChem BioAssay.
Only some compounds are listed: those with a hit (about 2.3% of all), similar ones and a draw of the others.
Bim-Mcl-1 – human Bim-Mcl-1 interaction inhibition; Q07820; actives 0.1% (n = 190,000); inhibition, % at 10 µM; AID 1009; Bead-based flow cytometry, Bim peptide-Mcl-1 binding; in the data active means inhibition above about 40%;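 further: 0% = no compound tracer wells and 100% = peptide blocker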
Target sequence (Q07820 whole entry, looked up): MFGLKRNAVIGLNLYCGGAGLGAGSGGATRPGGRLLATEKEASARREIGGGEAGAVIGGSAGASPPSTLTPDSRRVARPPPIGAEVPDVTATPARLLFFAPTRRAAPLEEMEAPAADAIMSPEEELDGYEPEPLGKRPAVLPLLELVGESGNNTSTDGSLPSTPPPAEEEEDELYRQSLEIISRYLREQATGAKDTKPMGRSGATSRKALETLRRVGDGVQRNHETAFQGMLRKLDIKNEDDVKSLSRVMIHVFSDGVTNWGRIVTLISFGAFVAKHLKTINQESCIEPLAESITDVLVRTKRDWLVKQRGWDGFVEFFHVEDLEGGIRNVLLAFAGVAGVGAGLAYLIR
MCL1 BIM primary – inhibitors of human MCL1 binding to BIM-BH3 peptide | GST-MCL1 / FITC-Bim-BH3 fluorescence polarization | inhibition, % at 10.9 µM | actives 0.68% (n = 320,000) | AID 2057;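 active means inhibition above the mean inhibition of all tested compounds plus 3 SD, set per campaign, cut at about 40% in these data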;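 further: 0% = DMSO wells and 100% = unlabeled Bim-BH3 peptide control; higher means more loss of mP so more displacement of Bim peptide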
Mcl1 Noxa PPI – Mcl-1/Noxa interaction inhibition; TR-FRET Mcl-1/Noxa peptide binding, 2 h; inhibition, % at 21.7 µM; actives 1.5% (n = 220,000);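 active means compounds that cut the protein-peptide binding signal by more than 50% relative to plate controls in a single-dose test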;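 further: His-tagged Mcl-1 with rhodamine Noxa BH3 peptide and terbium anti-His antibody; 0% = Mcl-1 plus Noxa peptide wells and 100% = peptide-only wells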
GLD-1 TGE inh – GLD-1-TGE RNA interaction inhibition (C. elegans); actives 0.44% (n = 320,000); purified GLD-1 + fluorescein TGE RNA, fluorescence polarization; inhibition, % at 5.96 µM; Q17339;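 active means percent inhibition above a per-plate cutoff, the plate mean of test compounds plus 3 SD, cut at about 30% in these data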;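 further: 0% = DMSO wells with GLD-1 and probe and 100% = wells lacking GLD-1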
Mcl1-Bid inh – Mcl-1/Bid interaction inhibition. Q07820. TR-FRET Mcl-1/Bid-Dy647 peptide binding, 1536-well. inhibition, % at 21.7 µM. actives 0.97% (n = 220,000). AID 1021;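 active means compounds that cut the binding signal by more than half at the single screening dose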;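 further: His-tagged Mcl-1 with europium anti-His antibody binding Bid BH3 peptide; 0% = Mcl-1 plus peptide wells and 100% = peptide-only wells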
Bcl-xL primary – inhibitors of human Bcl-xL; inhibition, % at 10.9 µM; Q07817; AID 2129; actives 0.7% (n = 320,000); GST-Bcl-xL / FITC-Bim BH3 peptide fluorescence polarization;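 active means inhibition above the mean of all tested compounds plus 3 SD, cutoff set per campaign, cut at about 30% in these data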;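 further: 0% = DMSO wells and 100% = unlabeled Bim-BH3 peptide competitor; inhibitors lower millipolarization by displacing the labeled peptide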
Target sequence (Q07817 whole entry, looked up): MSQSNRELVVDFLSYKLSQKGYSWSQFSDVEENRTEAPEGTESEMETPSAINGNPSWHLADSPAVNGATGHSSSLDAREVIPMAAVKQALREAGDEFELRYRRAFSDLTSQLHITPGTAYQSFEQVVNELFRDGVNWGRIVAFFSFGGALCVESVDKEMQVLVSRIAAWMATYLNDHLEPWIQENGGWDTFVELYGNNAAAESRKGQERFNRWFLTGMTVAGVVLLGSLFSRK
BCLXL inh confirm – Bcl-xL (human) inhibition, MCL1 counter-screen confirmation | inhibition, % at 10.9 µM | shares compounds with MCL1 BIM primary | actives 54% (n = 1,700) | AID 2166 | GST-Bcl-xL / FITC-Bim BH3 peptide FP binding;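 active means inhibition above a cutoff equal to the mean inhibition of all tested compounds plus 3 SD, cut at about 30% in these data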;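 further: 0% = DMSO wells and 100% = unlabeled Bim BH3 control peptide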
MCL1 inh confirm – confirmation of human MCL1 and BIM-BH3 interaction inhibitors; inhibition, % at 10.9 µM; actives 61% (n = 1,700); shares compounds with MCL1 BIM primary; GST-MCL1 / FITC-Bim-BH3 fluorescence polarization;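 active means inhibition above the average of all tested compounds plus 3 SD, cut at about 40% in these data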;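 further: 0% = DMSO wells and 100% = unlabeled Bim-BH3 control peptide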
GLD1 RNA confirm – GLD-1 TGE RNA interaction inhibition, confirmation; shares compounds with GLD-1 TGE inh; GLD-1/FL-TGE RNA fluorescence polarization, biochemical; inhibition, % at 5.96 µM; actives 10% (n = 550); AID 2459;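 active means average inhibition across triplicates above the hit cutoff set in the primary screen, cut at about 32% in these data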;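 further: 0% = GLD-1 with RNA probe and DMSO and 100% = wells lacking GLD-1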
* = called active by the depositor; · = no result shown; + = active, no number.

SMILES	Bim-Mcl-1	MCL1 BIM primary	Mcl1 Noxa PPI	GLD-1 TGE inh	Mcl1-Bid inh	Bcl-xL primary	BCLXL inh confirm	MCL1 inh confirm	GLD1 RNA confirm
Cc1ccc(C2Nc3ccccc3NC3=C2C(=O)CC(C)(C)C3)c(O)c1 (centres undefined)	·	52*	·	51*	·	47*	67*	94*	1
O=C(NCCc1ccc(Cl)cc1)C1CCN(c2ncccn2)CC1	0	4	6	5	-27	7	·	·	·
CNc1ccccc(-c2ccc3ccccc3n2)c1=O	2	58*	43	35*	-91	48*	79*	95*	-5
N#Cc1c(N)sc(=S)c2c1CCCCC2	-4	113*	71*	56*	25	87*	62*	76*	24
NC(=O)c1c(NC(=O)c2cccnc2)sc2c1CCCCC2	·	16	·	2	·	9	·	·	·
Cc1ccc(-c2cc(C(=O)O)c3cc(Br)ccc3n2)o1	1	75*	93*	37*	18	62*	28	44*	3
CCCCCCc1cc2cc(S(=O)(=O)c3ccc(C)cc3)c(=O)oc2cc1O	-1	5	0	39*	-4	6	·	·	-4
CCC1OC2(C)OC(=N)C1(C#N)C(C#N)(C#N)C2c1ccccc1 (centres undefined)	-1	55*	18	44*	-33	60*	14	12	-1
O=C(NC1CCCCCC1)c1ccc(CS(=O)(=O)Cc2ccc(F)cc2)o1	·	4	·	5	·	5	·	·	·
CN1Cc2c(N)cccc2C(c2ccccc2)C1 (centres undefined)	-3	92*	8	39*	0	79*	26	25	13
O=C(O)c1ccccc1N=Nc1ccc(O)cc1	·	64*	·	39*	·	58*	52*	60*	33*
O=C(NNC(=O)c1csc(N2CCOCC2)n1)c1ccc(Cl)nc1	·	6	·	7	·	5	·	·	·
CC(O)[C@H]1CNC(=O)C(=O)N1CCc1cccc(F)c1 (some centres undefined)	·	-11	15	-3	-32	-7	·	·	·
Nc1ccccc1C(=O)NC12CC3CC(CC(C3)C1)C2	·	0	·	2	·	-4	·	·	·
CCC(=O)OCCNc1cc(Sc2nc3ccccc3s2)c2nonc2c1[N+](=O)[O-]	2	60*	58*	38*	-100	62*	56*	72*	25
O=[N+]([O-])c1cc(Cc2ccccc2)cc(C=Nc2ccc(N3CCOCC3)cc2)c1O	2	27	28	5	-17	29	·	·	·
CC(C)S(=O)(=O)C/C(N)=N/OC(=O)c1cc(Cl)cc(Cl)c1	·	9	2	-7	-6	1	·	·	·
COc1ccccc1-c1cnn2c(NC3CCCC3)cc(C)nc12	·	2	·	66*	·	-2	·	·	-2
O=c1[nH]c2cc3ccccc3cc2nc1C(F)(F)F	0	14	3	58*	-3	14	·	·	60*
Cc1c(NC=C(C#N)C#N)c(=O)n(-c2ccccc2)n1C	-2	75*	5	35*	-44	86*	11	19	1
CC(=O)Nc1cccc(C(=O)NC2CCCc3c2cnn3-c2cc(C)cc(C)c2)c1 (centres undefined)	·	-5	·	58*	·	-6	·	·	1
CN1C(=O)c2ccc(N3CCCC3)cc2C1=O	1	63*	-7	36*	-6	48*	47*	55*	9
Cc1cccc(OCC(=O)NNC(=O)c2ccc([N+](=O)[O-])cc2)c1	0	2	0	1	-2	3	·	·	·
CC(=O)Nc1ccc(Cl)c(C(N)=O)c1	-2	-2	24	4	14	-2	·	·	·
CCn1c(CSc2nccn2C)nc2cc(C(=O)O)ccc21	-2	65*	19	45*	-9	57*	33*	44*	40*
SMILES	Bim-Mcl-1	MCL1 BIM primary	Mcl1 Noxa PPI	GLD-1 TGE inh	Mcl1-Bid inh	Bcl-xL primary	BCLXL inh confirm	MCL1 inh confirm	GLD1 RNA confirm
O=C(Nc1cc(Cl)ccc1Cl)c1ccco1	·	-2	·	-6	·	-3	·	·	·
c1ccc(Nc2nc(-c3ccccc3)nc3ccccc23)cc1	·	0	·	5	·	-3	·	·	·
CC(C)OC(=O)c1cc2c(ccn2C)n1CC(=O)N(Cc1ccccc1)c1ccc(F)cc1	0	14	10	25	-29	9	·	·	·
O=C(C[n+]1cccc2ccccc21)c1ccc(Br)cc1	·	-1	·	-5	·	2	·	·	·
CN(C)/C=C1\SC(=S)N(c2ccc(Br)cc2)C1=O	·	176*	29	73*	-28	131*	+	+	32*
N#CC1=C(N)C(C#N)(C#N)[C@H](c2cccnc2)[C@H]2CN(C(=O)OCc3ccccc3)CC=C12	-3	12	-2	8	-14	8	·	·	·
CC(Sc1nnnn1C1CCCC1)C(=O)Nc1cccc(S(=O)(=O)N2CCOCC2)c1 (centres undefined)	·	-3	·	6	·	0	·	·	·
Cc1c(C(=O)N2CCc3ccccc3C2)oc2ccccc12	·	5	·	7	·	4	·	·	·
Cn1nc(-c2ccccc2)cc1NS(=O)(=O)c1ccc(C#N)cc1	·	97*	8	61*	3	100*	2	-1	0
O=C(CNC(=O)c1cccnc1)N/N=C/c1ccc(O)cc1O	·	20	·	33*	·	21	·	·	11
CCCCn1c(=O)[nH]c2nc3cc(NC(C)=O)ccc3nc2c1=O	·	59*	-1	53*	-10	61*	75*	95*	102*
COc1ccc(NC(=O)Nc2ccc3c(c2)CCC3)cc1	·	-5	·	-3	·	0	·	·	·
CCn1c(CSc2ncccn2)nnc1SCC(=O)N1CCc2ccccc21	-4	103*	30	36*	-5	99*	7	-1	-6
CCOc1ccc(NS(=O)(=O)c2ccc(C(=O)NCCCN3CCOCC3)cc2)cc1	·	7	·	6	·	0	·	·	·
O=C(CN(C1CCCCC1)C1CCCCC1)N1CCc2ccccc2C1	1	-1	18	39*	21	6	·	·	0
